High-throughput results from PubChem.
AHR activator – AHR activators, primary screen, cell-based, luminescence, luciferase reporter, human. Aryl hydrocarbon receptor (Homo sapiens), P35869. AHR-responsive luciferase reporter cells. activation, % at 5 µM. 320,000 tested, 2.5% active. AID 2796, 2010; in the data active = activation above about 47%;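 note: 0% = vehicle wells and 100% = reference agonist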
A1 inh – caspase 3/7 activation in MEF A1-2A-BIM cells, primary screen, A1 inhibitor project, cell-based, luminescence, HTS | 330,000 tested, 0.066% active | caspase activation, % (no concentration beside the values) | AID 2462, 2010 | Caspase-Glo 3/7 luminescence, 3 h; percent of clofoctol response, vehicle zero;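 active = over half of replicate activation scores above 10%, or exactly half above 10 with the replicate mean above 10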
Efflux pump inh – inhibitors of Candida efflux pumps in yeast, primary screen, S. cerevisiae, Nile Red, multiplex; S. cerevisiae Candida pump triplex; inhibition, % at 10 µM; 330,000 tested, 0.44% active;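 active = plate passing quality check with inhibition over a set limit, or well fluorescence over plate mean plus 4 SD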;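 note: Nile Red retained in pooled yeast measured as flow cytometry median fluorescence; 0% = buffer negative control and 100% = Enniatin B positive control; higher means more Nile Red kept so more efflux inhibition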
ALR H2O2 inh – inhibitors of human ALR sulfhydryl oxidase, primary screen, biochemical, H2O2 detection, HRP-luminol luminescence, single point; FAD-linked sulfhydryl oxidase ALR (Homo sapiens), P55789; purified ALR, DTT oxidation; inhibition, % (concentration not given with the values); 290,000 tested, 3.8% active; AID 485317, 2010;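 active = mean replicate inhibition above about 79%, with every replicate also reaching it, limit read from the data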
VLA-4 inh – inhibition in human VLA-4 binding assay, primary screen, VLA-4 allosteric modulator project, MLPCN library, flow cytometry, VLA-4 expressing cells. Integrin alpha-4 (Homo sapiens), P13612. ligand binding flow cytometry. 330,000 tested, 0.2% active. AID 2557, 2010. inhibition, % (about 7 µM as worked out from the volumes in the protocol); in the data active = inhibition above about 50%
Target sequence (P13612 whole entry, looked up): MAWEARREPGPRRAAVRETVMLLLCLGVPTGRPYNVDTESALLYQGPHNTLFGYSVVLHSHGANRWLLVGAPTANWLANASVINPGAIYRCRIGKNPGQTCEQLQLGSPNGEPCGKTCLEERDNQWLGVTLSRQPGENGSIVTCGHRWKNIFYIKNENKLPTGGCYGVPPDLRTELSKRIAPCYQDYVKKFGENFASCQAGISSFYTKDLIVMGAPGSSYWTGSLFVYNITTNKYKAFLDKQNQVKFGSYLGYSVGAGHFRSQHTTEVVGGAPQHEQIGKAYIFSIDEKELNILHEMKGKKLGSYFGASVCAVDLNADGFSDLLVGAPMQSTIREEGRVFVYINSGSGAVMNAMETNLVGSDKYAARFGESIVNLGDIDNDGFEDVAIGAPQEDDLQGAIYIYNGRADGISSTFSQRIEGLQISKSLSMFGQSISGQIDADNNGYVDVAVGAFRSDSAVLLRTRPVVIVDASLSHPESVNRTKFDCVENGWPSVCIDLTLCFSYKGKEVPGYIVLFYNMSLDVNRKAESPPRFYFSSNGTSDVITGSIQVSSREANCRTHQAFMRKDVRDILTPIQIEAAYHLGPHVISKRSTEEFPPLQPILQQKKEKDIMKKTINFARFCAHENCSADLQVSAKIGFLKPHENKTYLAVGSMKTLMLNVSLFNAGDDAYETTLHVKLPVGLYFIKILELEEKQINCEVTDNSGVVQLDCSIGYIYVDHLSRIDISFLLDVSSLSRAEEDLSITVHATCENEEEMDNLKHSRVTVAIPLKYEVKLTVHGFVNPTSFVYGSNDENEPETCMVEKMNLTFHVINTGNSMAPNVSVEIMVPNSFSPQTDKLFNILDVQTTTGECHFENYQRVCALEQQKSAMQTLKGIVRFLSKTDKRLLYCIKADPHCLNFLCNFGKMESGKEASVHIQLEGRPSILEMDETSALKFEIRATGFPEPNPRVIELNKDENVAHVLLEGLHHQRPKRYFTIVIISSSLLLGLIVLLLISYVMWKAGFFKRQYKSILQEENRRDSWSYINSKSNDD
Mot1-301 SUMO – yeast Mot1-301 growth rescue at high temperature, primary screen, SUMOylation pathway inhibitor project, S. cerevisiae, ATP luminescence, 38.5C | AID 2716, 2010 | S. cerevisiae Mot1-301 growth rescue; percent above DMSO median, 100 means doubled | growth rescue, % at 18.8 µM | 320,000 tested, 1% active;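 active = every valid replicate shows activation above 250% relative to neutral control wells; inactive = the rest, any valid replicate at or below 250%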;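 note: OY570 slx delta 5 strain wells were the positive control but not used for scaling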
An asterisk follows results filed as active; ? = inconclusive; . = no result shown. Shown are actives, neighbours in structure and some others; about 7.2% of the full set was active somewhere.

SMILES	AHR activator	A1 inh	Efflux pump inh	ALR H2O2 inh	VLA-4 inh	Mot1-301 SUMO
Cc1c(C(=O)Nc2ccc(Cl)cc2)c2ccccn2c1CCc1ccncc1	87*	0	0	-7	25	-1
Cc1ccc(NC(=S)Nc2ccccn2)cc1C	32	0	0	23	1	-8
O=C(c1ccccc1Oc1ccc(C(F)(F)F)cc1[N+](=O)[O-])N1CCOCC1	-2	0	0	-1	11	-25
CCOc1c(C=C(C#N)C#N)c2ccccc2n1CC	12	-1	1	99*	-5	-10
CCCc1cc(C(=O)Nc2ccccc2C(=O)OC)no1	21	0	0	-1	-20	-5
CCOc1ccccc1C1CC(=O)Nc2cc3c(cc21)OCCO3 (stereo not given)	9	0	0	-1	0	-16
Cc1ccc(-c2nc(C#N)c(NCCN3CCCCC3)o2)cc1	34	0	0	92*	12	-19
O=C(O)Cn1c(O)c(C2=c3ccccc3=NC2=O)sc1=O	21	0	0	3	-216	9
COc1ccccc1N1CCN(S(=O)(=O)c2ccc(NC(C)=O)cc2)CC1	1	0	0	35	-13	-14
CC(=O)NC(Cc1c[nH]c2ccccc12)C(=O)OCC(=O)Nc1ccc2c(c1)OCO2 (stereo not given)	0	0	0	89*	-1	40
Cc1nnc(NC(=O)CSc2ccc(-c3ccco3)nn2)s1	2	0	0	97*	-5	11
Cc1ccccc1OCC(=O)Nc1ccccc1NC(=O)c1ccco1	0	-1	0	5	27	-20
NC(=O)c1cc([N+](=O)[O-])ccc1NCc1cccnc1	16	0	1	-22	3	-18
NC(=S)N=Nc1c(O)n(CCCl)c2ccc(Cl)cc12	2	1	0	8	0	341*
Cc1cccc(N2CCN(C(=O)Cn3nc(C)n4cccc4c3=O)CC2C)c1 (stereo not given)	0	0	0	91*	17	-2
Cc1ccc(OCCCC(=O)ON=C(N)c2ccccc2C)cc1	1	-1	0	-5	-1	4
Nc1ccc(CNC(=O)OCC2c3ccccc3-c3ccccc32)cc1	55*	0	0	2	11	111
COc1ccccc1NC(=O)Nc1nc(CC(=O)Nc2cc(F)ccc2F)cs1	63*	0	0	.	11	-7
c1ccc(-c2nc(-n3nc4ccccc4n3)nc3ccccc23)cc1	22	1	0	-7	-10	.
O=C(c1ccc(F)cc1F)N1CCCc2ccccc21	.	0	0	-2	4	36
O=C(O)c1ccccc1C(=O)Nc1ccc(Oc2ccc3ccccc3c2)cc1	-3	0	0	99*	1	261
O=C(CCCc1ccccc1)Nc1ccnn1C1CCN(Cc2ccc(CO)o2)CC1	6	1	0	-5	-7	-9
Cc1ccc(NC(=O)NCc2ccc3c(c2)OCO3)cc1	6	1	0	-3	-1	10
COC(=O)c1sc(NC(=O)COc2ccccc2)nc1C	7	-1	0	-2	-1	-13
CC(=O)N(c1cccc(C(F)(F)F)c1)c1nc(/C=C/C(=O)O)cs1	73*	-1	0	-6	9	81
SMILES	AHR activator	A1 inh	Efflux pump inh	ALR H2O2 inh	VLA-4 inh	Mot1-301 SUMO
CC(NC(=O)Cc1ccccc1)c1nc2ccccc2[nH]1 (stereo not given)	2	0	0	-21	-16	-4
COc1ccc(NC(=O)CC(CC(=O)O)c2cc(OC)c(OC)c(OC)c2)cc1 (stereo not given)	0	0	0	-26	3	27
COc1cc2ccccc2cc1C(=O)NC1CCCC1	77*	-2	0	-19	0	64
CCc1c(C(=O)NCc2cnn(C)c2)csc1C	-1	1	0	98*	6	-7
Cc1ccc(C2=NN=C(NC(=O)CSc3nnc4c5ccccc5n(C)c4n3)SC2)cc1	77*	-1	0	-8	-1	-9
O=C(COC(=O)/C=C/c1cccc(Br)c1)NCCc1ccccc1	4	-1	0	-18	26	7
CCOc1ccc(/C=N/Nc2ccccn2)cc1OC	38	-4	0	86*	13	11
COCCCNC(=O)c1cc(-c2cccnc2)nc2ccc(S(=O)(=O)N3CCCCCC3)cc12	5	1	0	2	0	-7
COc1cccc(C2CC(c3ccc(Br)cc3)=NN2C(=O)c2ccncc2)c1OC (stereo not given)	-3	2	0	.	1	7
COc1cc(O)cc2occ(-c3ccc(O)cc3)c(=O)c12	0	-2	0	98*	6	-13
COc1ccccc1Nc1nc2nonc2nc1N1CCC(C)CC1	3	0	0	-8	-3	11
Cc1csc(=Nc2c(C)n(C)n(-c3ccccc3)c2=O)n1Cc1ccccc1	2	1	0	97*	2	-22
COc1ccc(Oc2nc(-c3cccnc3)nc3ccccc23)cc1	4	0	0	-11	12	5
COc1cccc(N2CCN(Cc3nc(N)nc(Nc4ccccc4)n3)CC2)c1	-1	0	0	97*	0	1
CC(C)(C)c1nc(SCC(=O)c2ccccc2)c2ccccc2n1	-2	1	0	?	-9	7
CCOc1ccc(CNC2CCCCCCC2)cc1OC	0	12*	0	-2	19	143
O=C(CNC(=O)c1ccc2ccccc2c1)NC1CCCCC1	5	0	0	6	14	9
CCOC(=O)C1=C(C)Nc2ccccc2N=C1NC(=O)c1ccc(Cl)c(S(=O)(=O)N2CCCC2)c1	-1	-1	0	-1	9	-7
CC(C)c1cc(C(=O)NNC(=S)NC2CCCCC2)cs1	4	1	0	22	-2	-14
COc1ccc(Cc2nnc(SCC(=O)Nc3c(C)cccc3C)[nH]c2=O)cc1	8	2	0	-1	8	-4
COc1cccc(C(=O)NC(=S)NCc2ccco2)c1	29	0	-1	2	20	-3
